# Data taken from PubChem BioAssay (NCATS).
# Records with an inconclusive call do not appear. Active and inactive are the calls of the source. The call rests on the fitted dose curve; in most records, active means well fitted inhibition curve with a large enough effect; inconclusive means small, poorly fitted or top-dose-only effect; inactive means flat fitted curve, though single readings scatter.
# Target: Aldehyde dehydrogenase, mitochondrial (Homo sapiens) (UniProt P05091)
# Assay: qHTS for Inhibitors of the Aldehyde Dehydrogenase Family (ALDH2) Primary screen (AID 2061308);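 further: plate controls were vehicle for no effect and reference inhibitor for full effect; nearly all actives have a fitted effect of over 55% in size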
# Details: ALDH2 enzyme inhibition qHTS, 1536-well; series mostly up to 56 µM; activity change, negative = inhibition: at the top concentration
row,Structure (SMILES),"activity change, negative = inhibition"
1,Cc1cc(NC(=O)Nc2nnc(C3CCCCC3)s2)ccc1Br,5.61% (inactive)
2,O=C(O)c1ccc(O)c2ncc(NC3CCNCC3)cc12,-9.23% (inactive)
3,CC(C)(C)N[S+](=O)([O-])c1cccc(-c2nnc(SCC(=O)Nc3ccc(C(=O)O)cc3)n2-c2ccccc2)c1,-16.4% (inactive)
4,Cc1cc2c(s1)c1cnn(Cc3ccc(C(=O)O)cc3)c(=O)c1n2C,5.53% (inactive)
5,COc1ccc(C2=Nn3c(nnc3-c3ccccc3Cl)SC2)cc1O[C@H]1CCOC1,9.94% (inactive)
6,CCOc1ccc(CCNC(=O)c2cc3ccccc3n2Cc2cc(C)cc(C)n2)cc1OCC,10.5% (inactive)
7,Cc1ccc(OCCn2c(CCNC(=O)C3CCC3)nc3ccccc32)cc1,13.8% (inactive)
8,CCc1cccc(CC)c1OCc1cc(C2Nc3ccccc3C(=O)N2Cc2ccco2)ccc1OC (stereo not given),-6.78% (inactive)
9,COCCN(CCOC)c1nc(C)nc2c1nc(-c1ccccc1)n2CCN1CCCC1,12% (inactive)
10,CN(C)c1cnc2c(O)cccc2c1,13.3% (inactive)
11,CCC(C)/C=C(C)/C=C/C1=CC2=CC(=O)C(C)(O)C(OC(C)=O)C2CO1 (stereo not given),-11.6% (inactive)
12,COc1c2cc(c(O)c1OC)CCCCC(O)CCc1ccc(O)c-2c1 (stereo not given),3.92% (inactive)
13,Cc1cc2c(s1)c1cnn(Cc3ccc(F)c(C)c3)c(=O)c1n2C,-9.97% (inactive)
14,COC(=O)c1ccc(-c2c(NC(C)=O)sc3c2CCNC3)cc1,-3.95% (inactive)
15,COc1cccc(C2c3c(ncn(-c4cccc(C#N)c4)c3=N)Oc3ccc4ccccc4c32)c1 (stereo not given),-2.43% (inactive)
16,O=C1CCCC2=C1C1(CCCCC1)N=C(Nc1nc3ccccc3o1)N2,-4.79% (inactive)
17,CCC(O)(c1nnc(NCc2ccc3c(-c4ccc(F)cc4)cc(=O)oc3c2)o1)C(F)(F)F (stereo not given),5.63% (inactive)
18,Nc1nc2c(ncn2C2OC3COP(=O)(O)OC3C2O)c(=O)[nH]1 (stereo not given),-14.5% (inactive)
19,Cc1ccsc1CNc1ncnc2ccc(-c3c(C)noc3C)cc12,2.17% (inactive)
20,CCNC(=O)c1ccc(-c2ccc3ncnc(NCc4nccs4)c3c2)o1,-0.933% (inactive)

row,Structure (SMILES),"activity change, negative = inhibition"
1,O=C(Nc1nc(-c2ccccc2)cs1)c1ccncc1NS(=O)(=O)c1ccc2c(c1)CCC2,-9.79% (inactive)
2,CC(=O)Nc1oc(-c2cccc3ccccc23)nc1C#N,-4.52% (inactive)
3,CCOc1ccc(C(=O)Nc2ccc(-c3nc4ccccc4[nH]3)cc2)cc1[N+](=O)[O-],-2.81% (inactive)
4,COC(=O)c1nc(Nc2cc(F)cc(F)c2)nc(NC2CCCC2)n1,1.92% (inactive)
5,CC(=O)Nc1ccc(NC(=O)c2cnn3c(C)cc(C)nc23)cc1,4.05% (inactive)
6,Nc1ccc(C(=O)Nc2ccc(-c3nc4ccccc4[nH]3)cc2)cc1Cl,4.19% (inactive)
7,COc1ccc(CC(=O)Nc2ccc(S(=O)(=O)Nc3cc(C)on3)cc2)cc1OC,-3% (inactive)
8,N#Cc1cnc(NS(=O)(=O)c2ccc(NC(=O)Cc3ccc(F)c(Cl)c3)cc2)s1,-4.37% (inactive)
9,FC(F)(F)c1ccccc1-c1nc2c(c(NCc3ccc(-c4cccnc4)cc3)n1)CCC2,8.58% (inactive)
10,COc1ccc(C[C@H](N)C(=O)N[C@@H]2[C@H](O)[C@H](n3cnc4c(N(C)C)ncnc43)O[C@@H]2CO)cc1,-6.36% (inactive)
11,COc1ccc(NS(=O)(=O)c2ccc3c(c2)CCC(=O)N3)cc1,-0.573% (inactive)
12,NC(=O)C1CCN(c2nc(-c3cccc(N)c3)cs2)CC1,0.86% (inactive)
13,Cc1cc(NS(=O)(=O)Cc2ccc(NC(=O)Cc3ccc(Cl)c(Cl)c3)cc2)no1,-23% (inactive)
14,Nc1ccc2c(c1)C(=O)NS2(=O)=O,2.56% (inactive)
15,CCCn1c(-c2ccc(F)cc2)nc2c(NCCCN(C)C)nc(C)nc21,15.5% (inactive)
16,COC(=O)Nc1sc2c(c1C(N)=O)CCCC2,-15.5% (inactive)
17,Cc1ccc(S(=O)(=O)Nc2cnccc2C(=O)Nc2ccc3ccccc3c2)cc1,1.07% (inactive)
18,Cc1cc2c(s1)c1cnn(Cc3ccc(SC(F)(F)F)cc3)c(=O)c1n2C,6.21% (inactive)
19,O=C(OCC#CCSc1nnc(-c2cccc3ccccc23)o1)C1CCCC1,1.14% (inactive)
20,O=C(CCc1ccccc1Br)NCCc1nc2ccccc2[nH]1,12.3% (inactive)
